Results on 8 compounds are retold here after PubChem BioAssay (NCI).

Each structure is given as a SMILES string. About 83,000 compounds went through this panel and 20% of them were active in at least one assay; those are over-represented in the sample as a whole.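 Plates (96-well) were seeded with cells, treated with compound at one concentration, and incubated for 48 hours before percent growth was determined.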 A number with no mark means an inactive call. The source made the active and inactive calls. The calls were made as follows: active = growth percent below 10; inactive = the rest.

Among the test systems are HCT-15 colon; HT29 colon; SNB-75 CNS; SNB-19 CNS; U251 CNS; PC-3 prostate; SK-MEL-5 melanoma; UACC-62 melanoma; LOX IMVI melanoma; SK-MEL-28 melanoma; SK-MEL-2 melanoma; EKVX NSCLC; SN12C renal; UO-31 renal; TK-10 renal; ACHN renal; CAKI-1 renal; A498 renal; CCRF-CEM leukemia; MOLT-4 leukemia.
What all share (assay): NCI-60 one-dose screen, 48 h (100 = growth as untreated, 0 = no growth, -100 = all killed)
What all share (conditions): 10 µM unless noted

For the compound `Cn1ccnc1C(=O)/C=C/C=C/c1ccc(C(=O)Nc2ccc(F)cc2)cc1`, the growth in the experiment with HCT-15 colon is -36.8% (active); with HT29 colon, 0.045% (active); in the experiment with SNB-75 CNS, 51.7%; with SNB-19 CNS, 39.6%; in the experiment with U251 CNS, -1.47% (active); in the experiment on PC-3 prostate it was 41.8%. Besides, the growth with SK-MEL-5 melanoma is 30.4%; in the experiment with UACC-62 melanoma it was 32.8%; in the experiment with LOX IMVI melanoma it was -65.7% (active); in the experiment with SK-MEL-28 melanoma it was 39.7%; in the experiment on SK-MEL-2 melanoma it was 90.8%; in the experiment on EKVX NSCLC it was 33.4%. Further, the growth was 1.94% (active) with SN12C renal; 44.3% in the experiment on UO-31 renal; 61.2% in the experiment on TK-10 renal; 21.9% in the experiment with ACHN renal; 37.2% in the experiment on CAKI-1 renal; 62% in the experiment with A498 renal. Further, the growth is 10.3% in the experiment on CCRF-CEM leukemia and 12.3% with MOLT-4 leukemia.
Take `CCCCCCCn1cc2c(N[C@H](C)c3ccccc3)ncnc2n1`: the growth with HCT-15 colon is 91.5%; with HT29 colon, 113%; in the experiment on SNB-75 CNS, 92.2%; with SNB-19 CNS, 94.3%; in the experiment on U251 CNS, 102%; in the experiment with PC-3 prostate it was 92.6%. The growth in the experiment on SK-MEL-5 melanoma is 109%; in the experiment on UACC-62 melanoma, 80.6%; with LOX IMVI melanoma, 99.2%; with SK-MEL-28 melanoma, 108%; in the experiment with SK-MEL-2 melanoma it was 123%; with EKVX NSCLC, 88.2%. The growth with SN12C renal was 99.2%; with UO-31 renal, 78.3%; in the experiment with TK-10 renal it was 126%; in the experiment with ACHN renal it was 102%; with CAKI-1 renal, 88.2%; in the experiment on A498 renal, 87.6%. The figures for the growth in the experiment with CCRF-CEM leukemia and in the experiment with MOLT-4 leukemia were 99.6% and 102%, respectively.
For `Cc1ccc(NC(=O)c2ccc(CN3CCN(C)CC3)cc2)cc1Oc1ccc(-c2[nH]nc3ncnc(N)c23)cc1`, the growth with HCT-15 colon was 99.4%; in the experiment with HT29 colon, 12.6%; in the experiment with SNB-75 CNS it was 75.1%; in the experiment with SNB-19 CNS, 104%; in the experiment with U251 CNS, 86.8%; with PC-3 prostate, 84.5%. Also, the growth was 85.2% with SK-MEL-5 melanoma; 84.3% in the experiment on UACC-62 melanoma; 66.7% in the experiment with LOX IMVI melanoma; 88.6% in the experiment with SK-MEL-28 melanoma; 103% with SK-MEL-2 melanoma; 107% in the experiment on EKVX NSCLC. The growth is 96.4% with SN12C renal; 85.3% with UO-31 renal; 110% in the experiment with TK-10 renal; 101% with ACHN renal; 92.5% in the experiment with CAKI-1 renal; 94.3% in the experiment with A498 renal. Moreover, the growth in the experiment with CCRF-CEM leukemia is 59.5%; in the experiment on MOLT-4 leukemia, 71.7%.
For `O=C1CCCC2=C1C(c1c[nH]c3ccc(Br)cc13)Cc1cc(Br)ccc1N2` (stereo not given), the growth is 26.5% in the experiment on HCT-15 colon; 12.2% in the experiment with HT29 colon; 39.8% in the experiment with SNB-75 CNS; 32.6% with SNB-19 CNS; 31.6% in the experiment with U251 CNS; 9.76% (active) in the experiment with PC-3 prostate. In addition, the growth was 43% in the experiment on SK-MEL-5 melanoma; 10.4% with UACC-62 melanoma; 14.1% in the experiment on LOX IMVI melanoma; 54.3% in the experiment on SK-MEL-28 melanoma; 25.3% in the experiment on SK-MEL-2 melanoma; 41.9% in the experiment with EKVX NSCLC. The growth in the experiment with SN12C renal is 34.5%; with UO-31 renal, 36.3%; in the experiment on TK-10 renal, 94.8%; in the experiment on ACHN renal, 36.2%; in the experiment on CAKI-1 renal it was 24.7%; in the experiment with A498 renal, 13.5%. The figures for the growth in the experiment with CCRF-CEM leukemia and in the experiment on MOLT-4 leukemia were 6.67% (active) and 21.5%, respectively.
Take `CCNC(=O)N1CCc2cc(OC)c(OCCc3ccc(OC)c(N)c3)cc2C1c1cc(C)c(C)cc1C` (stereo not given): the growth in the experiment on HCT-15 colon is 14.7%; with HT29 colon, 21.9%; in the experiment on SNB-75 CNS, 22.1%; in the experiment on SNB-19 CNS, 34.6%; with U251 CNS, 28.4%; in the experiment with PC-3 prostate it was 36.7%. Also, the growth in the experiment with SK-MEL-5 melanoma is 27.7%; in the experiment on UACC-62 melanoma, 23.1%; with LOX IMVI melanoma, 7.03% (active); in the experiment on SK-MEL-28 melanoma, 44.7%; in the experiment with SK-MEL-2 melanoma, 33.2%; in the experiment on EKVX NSCLC, 58.3%. Besides, the growth with SN12C renal was 39.4%; in the experiment with UO-31 renal, 38.4%; in the experiment with TK-10 renal, 68%; with ACHN renal it was 32.5%; in the experiment with CAKI-1 renal, 30.1%; with A498 renal, 20%. For the same compound, the growth was 46.7% in the experiment with CCRF-CEM leukemia and 32.3% with MOLT-4 leukemia.
For the compound `COc1ccc([C@H]2c3[nH]c4ccccc4c3C[C@H]3C(=O)N(C4CCN(Cc5c(Cl)cccc5Cl)CC4)CC(=O)N23)c(OC)c1`, the growth was 92.4% in the experiment on HCT-15 colon; 103% in the experiment with HT29 colon; 99.3% with SNB-75 CNS; 95.5% with SNB-19 CNS; 95.8% with U251 CNS; 72.7% in the experiment with PC-3 prostate. Further, the growth in the experiment with SK-MEL-5 melanoma was 95.7%; in the experiment on UACC-62 melanoma, 84.1%; in the experiment with LOX IMVI melanoma, 98.6%; in the experiment with SK-MEL-28 melanoma, 101%; with SK-MEL-2 melanoma, 103%; in the experiment with EKVX NSCLC, 86.2%. Moreover, the growth was 91% with SN12C renal; 53.7% with UO-31 renal; 110% with TK-10 renal; 86.8% in the experiment with ACHN renal; 73.4% in the experiment on CAKI-1 renal; 128% with A498 renal. The growth is 94.6% with CCRF-CEM leukemia and 86.2% with MOLT-4 leukemia.
Regarding `CCCCc1nc(/C=N/Nc2nc(Nc3ccccc3)nc(Nc3ccc(S(N)(=O)=O)cc3)n2)c(Cl)[nH]1`, the growth is 103% in the experiment on HCT-15 colon; 102% in the experiment on HT29 colon; 112% with SNB-75 CNS; 30.7% in the experiment on SNB-19 CNS; -1.83% (active) in the experiment on U251 CNS; 83% in the experiment on PC-3 prostate. The growth with SK-MEL-5 melanoma was 75.2%; in the experiment with UACC-62 melanoma, 72.8%; in the experiment with LOX IMVI melanoma it was 41.1%; in the experiment with SK-MEL-28 melanoma, 71%; with SK-MEL-2 melanoma, 65.8%; in the experiment on EKVX NSCLC, 102%. In addition, the growth in the experiment on SN12C renal was 93.6%; in the experiment with UO-31 renal it was 85.4%; with TK-10 renal, 112%; with ACHN renal, 100%; with CAKI-1 renal it was 105%; in the experiment with A498 renal, 89.3%. Besides, the values for the growth with CCRF-CEM leukemia and in the experiment on MOLT-4 leukemia were 12.5% and 41.4%, respectively.
Regarding `CN1CCN(c2ccc(/C=N/n3cnc4oc(-c5ccccc5)cc4c3=N)cc2)CC1`, the growth with HCT-15 colon is 83.9%; with HT29 colon it was 66.2%; in the experiment with SNB-75 CNS, 55.3%; in the experiment with SNB-19 CNS, 101%; with U251 CNS, 100%; in the experiment with PC-3 prostate, 63.2%. For the same compound, the growth in the experiment with SK-MEL-5 melanoma was 88.6%; with UACC-62 melanoma, 93%; with LOX IMVI melanoma, 61.3%; in the experiment on SK-MEL-28 melanoma it was 77.8%; with SK-MEL-2 melanoma, 103%; in the experiment on EKVX NSCLC, 88.4%. The growth with SN12C renal was 66%; in the experiment on UO-31 renal, 63.7%; in the experiment with TK-10 renal it was 119%; in the experiment with ACHN renal, 70.1%; in the experiment with CAKI-1 renal it was 72.5%; in the experiment on A498 renal, 81.4%. Moreover, the results for the growth in the experiment on CCRF-CEM leukemia and with MOLT-4 leukemia were 44.8% and 44.4%, respectively.
